# Bioassay records: PubChem, Paczesny and Yang Labs, IUPUI and University of Michigan
# ST2 inh – inhibitors of human ST2 (IL1RL1) binding to IL-33, primary screen, biochemical, AlphaLISA; Interleukin-1 receptor-like 1 (Homo sapiens), Q01638; AlphaLISA ST2-Fc/biotin-IL-33 interaction, 1 h; inhibition, % for hits at 17 µM; 78,000 tested, 2.3% active; in the data active = inhibition above about 30%
# Target sequence (Q01638 whole entry, looked up): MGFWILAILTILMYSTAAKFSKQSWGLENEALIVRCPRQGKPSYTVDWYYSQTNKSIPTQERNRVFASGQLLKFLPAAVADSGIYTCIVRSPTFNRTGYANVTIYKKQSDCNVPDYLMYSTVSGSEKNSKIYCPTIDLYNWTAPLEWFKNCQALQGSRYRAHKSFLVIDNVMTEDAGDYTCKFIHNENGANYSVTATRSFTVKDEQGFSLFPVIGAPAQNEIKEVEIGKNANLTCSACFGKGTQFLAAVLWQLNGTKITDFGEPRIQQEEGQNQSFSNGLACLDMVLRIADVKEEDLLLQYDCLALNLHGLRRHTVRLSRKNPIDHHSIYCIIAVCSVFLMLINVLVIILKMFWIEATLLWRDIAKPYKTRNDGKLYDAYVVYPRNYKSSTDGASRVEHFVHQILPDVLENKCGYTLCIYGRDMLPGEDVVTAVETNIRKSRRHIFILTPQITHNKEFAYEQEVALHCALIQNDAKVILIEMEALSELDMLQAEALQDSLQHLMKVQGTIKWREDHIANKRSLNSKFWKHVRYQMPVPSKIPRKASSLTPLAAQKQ
# Hits are given with their value; . = inactive. Many of the other results were omitted from the sample, so hits are more common in it than they were.
SMILES,ST2 inh
O=C(O)c1ccc(O)c(C=Nc2cccc(-c3nc4ccccc4o3)c2)c1,.
O=C(CCN1CCCCO1)N1CCN(C2CCCCC2)C(=O)C1,.
CCCc1cc2c(=O)c(-c3ccc(C(=O)OCC)o3)c(C)oc2cc1OC(C)=O,.
Cc1cccc(CSC2=NCCN2C(=O)c2cccc(F)c2)c1,.
CCc1cccc(C)c1NC(=O)c1ccc(C)c(Cl)c1,.
Cc1ccc(S(=O)(=O)Nc2ccccc2-c2ccccc2)cc1,.
Cn1c(=O)c2c(nc3n2CC(=O)N3c2cccc(Cl)c2)n(C)c1=O,.
COc1ccc(Nc2nnc(C(C)(C)C)c(=O)[nH]2)c(OC)c1,.
COc1cc(CN2CCN(c3ccccc3C)CC2)cc([N+](=O)[O-])c1O,89.0%
COc1ccc(/C=C/C#N)cc1,.
COc1cc(-c2nnc3n2C(C)(C)Cc2ccccc2-3)cc(OC)c1OC,.
CN(C)c1ccc(CN2CCN(c3ccc([N+](=O)[O-])cc3)CC2)cc1,51%
Cc1ccc(-c2csc(/C(C#N)=C/c3ccco3)n2)cc1,63%
CCOc1ccc(Nc2c(OCC)c(=O)c2=O)cc1,.
COc1ccccc1CC(=O)NCCC1=CCCCC1,.
COc1ccc(NC(=O)N2C[C@@H]3C[C@H](C2)c2c(NC(=O)c4cccnc4)ccc(=O)n2C3)cc1,.
Cc1cccc(N2CCC(NC(=O)CCn3nnnc3CN3CCOCC3)CC2)c1,.
COc1ccc(N=Cc2ccc(OCc3ccccc3)cc2)cc1OC,33.0%
CC1=NN(c2ccc(C(=O)O)cc2)C(=O)/C1=C\c1ccc(Br)cc1,.
O=S(=O)(c1cccc2nsnc12)N1CCN(C23CC4CC(CC(C4)C2)C3)CC1,.
COc1cc(OC)c(C2SCCN2S(=O)(=O)c2cccc(C)c2)cc1OC (configuration not stated),.
CCCCn1ncc(C)c1NC(=O)c1cccnc1SC,.
O=C1N=c2ccc(Br)cc2=C1c1sc(Nc2cccc(C(F)(F)F)c2)nc1O,.
Cn1c(=O)c2c(nc(N3CCOCC3)n2Cc2c(F)cccc2Cl)n(C)c1=O,37%
COc1ccc(CNCc2ccccn2)cc1OC,.
SMILES,ST2 inh
OCCC1CN(Cc2cccnc2)CCN1Cc1cccs1 (configuration not stated),.
C=CCSc1nnc2c(n1)OC(c1ccncc1)N(C(C)=O)c1ccccc1-2 (configuration not stated),.
O=[N+]([O-])c1ccc(Nc2nc(N3CCOCC3)nc(N3CCOCC3)n2)cc1,.
Cc1nc(SCc2ccc(Cl)cc2)nc2ccccc12,.
CC1=CC(C)(C)N(C(=O)CN2C(=O)c3cccc([N+](=O)[O-])c3C2=O)c2ccccc21,32%
CCCOc1ccc(-c2nc3s/c(=C\c4ccc(OC)cc4)c(=O)n3n2)cc1,.
CC1=NN(c2ccccc2)C(=O)/C1=C/c1ccc(O)c(Br)c1,.
O=C(CCc1nc2ccccc2n(Cc2ccccc2F)c1=O)NCC1CCCO1 (configuration not stated),.
CCOc1ccc(/C=c2\sc3n(c2=O)CN(c2cccc(C(C)=O)c2)CN=3)cc1,31%
CCCCOc1ccc(C2CC(=O)Nc3cc(N4CCNC4=O)ccc32)cc1 (configuration not stated),.
CC(C)C1CN(C(=O)c2cccc(-n3cnnc3)n2)CCC(=O)N1CC1CC1 (configuration not stated),.
O=C(NC1CCCCCCC1)c1ccccc1,.
O=c1oc2ccc(Br)cc2cc1-c1csc(-c2cc3ccccc3oc2=O)n1,.
Cc1cc(N2CCN(c3cc(N4CCN(CCO)CC4)ccc3[N+](=O)[O-])CC2)c2ccccc2n1,.
CCc1ccc(C(=O)NC(C(=O)O)C(C)C)cc1 (configuration not stated),.
COc1ccccc1Nc1nc(-c2ccc([N+](=O)[O-])cc2)nc2ccccc12,.
CCCc1nc2oc3c(-c4ccccc4)c(C(=O)O)c(C)nc3c2c2c1COC(C)(C)C2,.
COCCNC(=O)c1ccc(OC2CCN(CC3=CC[C@H]4C[C@@H]3C4(C)C)CC2)c(Cl)c1,.
CCCc1nc(N[C@H]2CCCCNC2=O)c2cnn(C)c2n1,.
CN1CCN([C@H]2CN(Cc3ccc(-n4cncn4)cc3)C[C@@H]2O)CC1,.
CCOC(=O)CN1C(=O)CSc2ccc(S(=O)(=O)N3CCCCCC3)cc21,.
COc1c(-c2ccc(O)c(O)c2)oc2cc(O)cc(O)c2c1=O,.
O=C(Nc1ccc2c(c1)CCC2=O)c1ccc(CN2CCCC(O)C2)cc1 (configuration not stated),.
O=C(O)C1CC2(CCNCC2)CN1C(=O)c1cccc(Oc2ccccc2)c1 (configuration not stated),.
COc1ccc(NC2=C(C)C(=O)CC2)cc1,.
SMILES,ST2 inh
COc1ccc2c(=O)c(Oc3ccccc3)c(C)oc2c1OC,30%
COc1ccc2nc3c(nc2c1)C(=O)c1ccccc1-3,32%
CC1(C)CC(=O)C2=C(C1)Nc1[nH]c(=O)[nH]c(=O)c1C2c1ccccc1 (configuration not stated),.
Oc1ccc(N=Cc2cccc(I)c2O)cc1-c1nc2ccccc2o1,41%
COc1cc([N+](=O)[O-])ccc1N1C(=O)c2c(C)nc3ccccc3c2C1=O,.
O=C(O)c1cccc(NC(=O)c2cccc(C(=O)Nc3cccc(C(=O)O)c3)c2)c1,.
COc1ccccc1CN(Cc1cc(C(C)(C)C)n[nH]1)C1CC1,.
CC(C)NC(=O)c1cc(-c2ccc(Cl)cc2)on1,.
CCCOC(=O)C1C2C=CC3(CN(C(C)c4ccc(Br)cc4)C(=O)C13)O2 (configuration not stated),.
COc1ccc(/C=c2/sc3nc(-c4ccc(Cl)cc4)nn3c2=O)c(OC)c1,.
O=C1N(CC2CCCCC2)CCCC12CCN(CCCC(F)(F)F)C2 (configuration not stated),.
Cc1ccc(O)c(N=Cc2cc(Cl)cc(Cl)c2O)c1,.
CCC(C)(C(=O)C[C@H]1C(=O)O[C@](C)(O)[C@@H]1C)C(=O)OC (some centres not stated),.
COc1ccc(S(=O)(=O)Nc2ccccc2Cl)cc1C(=O)Nc1ccccc1Cl,.
O=C(Nc1ccc(N2CCCC2)cc1)c1ccc(F)cc1,57%
COc1ccccc1/C=C/C1=NC(=C\c2ccccc2)/C(=O)O1,38%
O=C(/C=C/c1ccccn1)N(CC1CCN(C2Cc3ccccc3C2)CC1)CC1CCCO1 (configuration not stated),.
COc1ccc2oc(=Nc3ccccc3OC)c(C(N)=O)cc2c1,.
Cc1c(N=Cc2ccc(Cl)o2)c(=O)n(-c2ccccc2)n1C,.
CNC(=O)c1ccc(OC)c(S(=O)(=O)N2CCC(C)CC2)c1,.
COc1ccc(NC(=O)CC2CCCCC2)c([N+](=O)[O-])c1,40%
CN(C)/C(=C1/c2cc([N+](=O)[O-])ccc2-c2c1cc([N+](=O)[O-])cc2[N+](=O)[O-])N1CCOCC1,79%
CC(C)c1ccc(/C=C2/SC(=Nc3ccccc3)NC2=O)cc1,37.0%
CCc1cccc(OCCOCCN2CCCC2)c1,.
COc1cc2c(cc1-c1nccn1-c1ccccc1CCO)OCCCO2,.
O=C1CCC(C(=O)N2CCC(c3ccncc3)CC2)CN1CC1CCCCC1 (configuration not stated),.
CCn1nc(C(=O)NCc2ccc(OC)cc2)c2c1CCN(C(=O)Cc1ccc(F)cc1)C2,.
Cc1cccc(-n2ncc3c(NCCC4=CCCCC4)ncnc32)c1,.
COc1cc(Cl)c(S(=O)(=O)Nc2ccccn2)cc1Cl,.
